# The whole screen tested about 220,000 compounds, of which about 2,000 (0.91%) were called active. About 2% were inconclusive and are not listed. No stated cut-off is given here; in the data, inconclusive means inhibition above about 80% without an active follow-up result; inactive means below that; test concentration not stated here. Not all results are given here. Potency and affinity values are given separately.
# Experiment: M. tuberculosis H37Rv growth inhibitors, H37Rv strain (AID 1626);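 further: bacteria incubated seven days before Alamar blue readout; 0% = bacteria only wells and 100% = bacteria with antibiotic wells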
# Details: hits give high values, concentration not given here
row,Compound,inhibition
1,CCOCCCNC(=O)c1cc2c(=O)n3cccc(C)c3nc2n1C,1.27% (inactive)
2,c1ccc(-c2ncc3c(ccc4ccccc43)n2)cc1,4.61% (inactive)
3,CCOc1ncccc1C(=O)Nc1ccccc1C(=O)NCc1ccc2c(c1)OCO2,-0.12% (inactive)
4,Cc1ccccc1Nc1nc(N)nc(CSc2nnc(C)n2C)n1,3.87% (inactive)
5,CCOC(=O)C1=C(C)Nc2nc3ccccc3n2C1c1ccccc1 (stereo not given),-9.7% (inactive)
6,CCn1c2ccccc2c2cc(C3N=C(N)Nc4nc5ccccc5n43)ccc21 (stereo not given),-6.84% (inactive)
7,NC1=NC(c2ccc(Cl)cc2)n2c(nc3ccccc32)N1 (stereo not given),4.44% (inactive)
8,Cc1cccc(C2N=C(N)Nc3nc4ccccc4n32)c1 (stereo not given),-9.29% (inactive)
9,NC1=NC(c2ccccc2Cl)n2c(nc3ccccc32)N1 (stereo not given),7.21% (inactive)
10,Cc1ccc(C2N=C(N)Nc3nc4ccccc4n32)cc1 (stereo not given),-6.16% (inactive)
11,O=C1C2C3CCC(C3NCc3ccccc3)C2C(=O)N1Cc1ccccc1 (stereo not given),-0.18% (inactive)
12,OC(CSc1ccc(F)cc1)CN1CCN(c2ccccc2)CC1 (stereo not given),2.78% (inactive)
13,Cc1nc(-c2nc(-c3c(C(=O)NNC(=O)Nc4ccccc4)noc3C)cs2)cs1,1.03% (inactive)
14,Cc1nc(NC(=O)c2cc(-n3cnnc3)ccc2Cl)ccc1Br,0.92% (inactive)
15,O=C(COC(=O)c1ccc(-c2ccc([N+](=O)[O-])cc2)o1)NC(=O)NC1CCCCC1,31% (inactive)
16,COc1ccc(CC(=O)OCC(=O)NC(=O)NC23CC4CC(CC(C4)C2)C3)cc1,0.65% (inactive)
17,O=C(NC12CC3CC(CC(C3)C1)C2)c1ccc(=O)oc1,-2.56% (inactive)
18,O=C(NC12CC3CC(CC(C3)C1)C2)c1ccccc1,2.5% (inactive)
19,CCN(Cc1cc2ccc(C)cc2[nH]c1=O)C(=O)c1cccnc1,3.56% (inactive)
20,COCCSc1nnc(NS(=O)(=O)c2ccc(C)cc2)s1,-4.12% (inactive)
21,O=C(CSc1nnc(-c2ccco2)n1Cc1ccccc1)OC1CCCCC1,-11.8% (inactive)
22,N/C(=N\OC(=O)/C=C/c1ccccc1)c1ccc(Cl)cc1,1.43% (inactive)
23,COC(=O)c1cc(C#N)c(N2CCOCC2)nc1C,-9.18% (inactive)
24,O=C(O)c1cc(Cl)ccc1-c1ccc(/C=C/c2cc(C(F)(F)F)[nH]c(=O)n2)o1,-1.69% (inactive)
25,O=C(O)c1ccccc1-c1ccc(/C=C/c2cc(C(F)(F)F)[nH]c(=O)n2)o1,-2.38% (inactive)

row,Compound,inhibition
1,Cc1ccc(S(=O)(=O)Nc2cc(C(C(=O)OC(C)C)C(=O)C(F)(F)F)c(O)c3ccccc23)c(C)c1 (stereo not given),-10.5% (inactive)
2,CCc1nc(N)c(C#N)c(-c2ccc(OC)c(OC)c2)c1C,-2.13% (inactive)
3,COc1ccc(CNC(=O)/C=C/c2ccc(OCCCF)cc2)cc1,11.3% (inactive)
4,O=C(/C=C/c1ccc(OCCCF)cc1)Nc1ccnc(-c2cccnc2)n1,-6.59% (inactive)
5,O=C(Nc1ccc2nc(SCc3ccc(Cl)cc3)sc2c1)c1ccccc1C(=O)N1CCOCC1,4.76% (inactive)
6,CC(=O)Nc1ccc2nc(SCC(=O)N3CCOCC3)sc2c1,5.08% (inactive)
7,CCCn1c(=O)c(C(=O)NCc2ccc(OC)c(OC)c2)c(O)c2ccccc21,-0.33% (inactive)
8,COc1ccc(-c2nc(NC(=O)c3nc4nccc(C)n4n3)sc2C)cc1,-7.46% (inactive)
9,Cc1ccc(-c2nc(NC(=O)c3cc(C(C)(C)C)nn3C)sc2C)cc1Cl,78.4% (inactive)
10,C1CN(CC2CCN(c3nc4nonc4nc3N3CCSCC3)CC2)CCO1,-0.53% (inactive)
11,CCCCc1ccc(NC(=O)CC(C)=O)cc1,77.5% (inactive)
12,CCCCc1ccc(NC(=O)OC)cc1,58% (inactive)
13,CCCCc1ccc(NC(=O)N[C@@H](C)C(=O)O)cc1,0.78% (inactive)
14,CCCCc1ccc(NC(=O)CC(C)(C)C)cc1,5.76% (inactive)
15,CCN(CC)C(=O)C1=C(C)Nc2ncnn2C1c1cccnc1 (stereo not given),-0.97% (inactive)
16,Cc1nn2c(-c3ccccc3)ccnc2c1-c1ccccc1,-0.56% (inactive)
17,OCC1OC(n2nnc3ccccc32)C(O)C(O)C1O (stereo not given),-9.39% (inactive)
18,Cc1cc(NC(=O)CCl)on1,0.735% (inactive)
19,Cc1cc(NC(=O)CCl)no1,65% (inactive)
20,CSc1nc(=O)n2cc(C)ccc2n1,0.11% (inactive)
21,CCOC(=O)C(NC(C)=O)(Nc1ccc(S(=O)(=O)Nc2cc(C)nc(C)n2)cc1)C(F)(F)F (stereo not given),-6.92% (inactive)
22,Cc1ccc(NC(=O)c2ccc(CSc3ccccn3)cc2)cc1,14.1% (inactive)
23,O=C(Nc1ccccc1)c1ccc(CSc2ncccn2)cc1,3.69% (inactive)
24,CCOC(=O)C(=CNc1ccc(Oc2cncc(Cl)c2)nc1)C(=O)OCC,2.61% (inactive)
25,O=C(Nc1ccc(-n2nncc2-c2ccco2)cc1)c1ccc(F)cc1,0.33% (inactive)

row,Compound,inhibition
1,Cc1onc(-c2ccccc2Cl)c1C(=O)Nc1ccc(-n2nncc2-c2ccco2)cc1,68% (inactive)
2,Cc1ccc(-c2nnn(CC(=O)N3CCCCC3)n2)o1,-0.84% (inactive)
3,CC(OC(=O)C1=COCCO1)C(=O)Nc1ccccc1C#N (stereo not given),-7.04% (inactive)
4,CC(C)(C)NC(=O)Nc1ccc(Br)cc1,-1.24% (inactive)
5,CCC(C)NC(=O)Nc1ccc(Br)cc1 (stereo not given),1.26% (inactive)
6,COc1c(Cl)cc(Cl)cc1C(=O)Nc1ccc(NC(=O)c2cccs2)cc1,56.1% (inactive)
7,COc1ccc(C(=O)/C=C\c2ccc(NC(=O)c3cccs3)cc2)cc1,-0.27% (inactive)
8,CC1SCC(=O)N(CC(=O)Nc2ccc3c(c2)OCCO3)C1=O (stereo not given),2.44% (inactive)
9,Nc1nc2ccccc2n1C(=O)c1ccco1,2.98% (inactive)
10,Cn1c(CNC(=O)c2ccc(F)cc2)nc2ccccc21,-0.81% (inactive)
11,Cc1ccc(S(=O)(=O)/N=C(\c2ccc(F)cc2)n2c(C)nc3ccccc32)cc1,4.23% (inactive)
12,Nc1nc2ccccc2n1C(=O)CCc1ccccc1,0.09% (inactive)
13,O=C(COc1ccc2ccccc2c1)N1c2ccccc2Sc2ccccc21,2.2% (inactive)
14,CN(Cc1ccccc1)S(=O)(=O)c1ccc(NS(C)(=O)=O)cc1,-4.2% (inactive)
15,CC(=O)Nc1cc(Br)ccc1O,3.76% (inactive)
16,CN(Cc1ccccc1)C(=O)c1cc2ccccc2o1,6.83% (inactive)
17,CCOc1cc(C(=O)Nc2ccc(F)cc2)cc(Br)c1OC,9.07% (inactive)
18,CCN(CC)c1ccc(/C=N/OCC(=O)N2CCCc3ccccc32)cc1,1.23% (inactive)
19,CNc1c([N+](=O)[O-])cnn1-c1ccccc1Cl,4.21% (inactive)
20,Cc1ccccc1-c1cnn(-c2cccc([N+](=O)[O-])c2)c1N,5.3% (inactive)
21,O=C(CSc1nnc(NC(=O)Cc2ccccc2)s1)NCc1ccco1,-1.92% (inactive)
22,O=C(O)c1sccc1S(=O)(=O)c1ccccc1,-0.34% (inactive)
23,Cn1nccc1C(=O)Oc1ccc(/C=N/NC(=O)c2ccccc2O)cc1,-6.68% (inactive)
24,Cc1nnc(Cl)c2nn(-c3ccccc3)c(C)c12,-0.17% (inactive)
25,CC(C)(C)OC(=O)NCCCCCc1nnc(SCc2cccc(F)c2)o1,75% (inactive)

row,Compound,inhibition
1,Cc1cccc(CSc2nnc(CCNC(=O)OC(C)(C)C)o2)c1,15% (inactive)
2,CC(C)(C)OC(=O)NCCCCCc1nnc(SCc2ccc(F)cc2)o1,60.9% (inactive)
3,Cc1ccc(CSc2nnc(CCNC(=O)OC(C)(C)C)o2)cc1,7.99% (inactive)
4,O=S(=O)(NC1CCCc2ccccc21)c1cnc[nH]1 (stereo not given),1.01% (inactive)
5,Nc1ccccc1C(=O)OCC(=O)c1ccc2c(c1)OCCO2,-1.04% (inactive)
6,O=C(COC(=O)c1cccs1)c1ccc2ccccc2c1,7% (inactive)
7,Nc1nc(N)c(N=Nc2ccc(SCC(=O)O)cc2)c(=O)[nH]1,-4.15% (inactive)
8,CN(C)S(=O)(=O)N(CC(=O)NCCSCc1ccccc1)c1ccccc1,22.6% (inactive)
9,Cc1ccc(CN2CCN(Cc3ccncc3)CC2CCO)o1 (stereo not given),-0.74% (inactive)
10,CCN(CC)CCOC(=O)c1ccc([N+](=O)[O-])cc1,1.65% (inactive)
11,O=C1c2ccccc2C(=O)N1c1ccc(Cl)cc1,-5.9% (inactive)
12,Cc1ccc(N2C(=O)C3C(c4ccccc4)(C2=O)C3(c2ccccc2)c2ccccc2)cc1 (stereo not given),7.89% (inactive)
13,CCc1ccccc1N1C(=O)c2cccc3c(N4CCOCC4)c([N+](=O)[O-])cc(c23)C1=O,7.95% (inactive)
14,Cc1cccc(N2C(=O)c3cccc4c(N5CCCCC5)c([N+](=O)[O-])cc(c34)C2=O)c1C,9.67% (inactive)
15,COCCNS(=O)(=O)c1cc(-c2nn(C)c(=O)c3ccccc23)ccc1C,-0.86% (inactive)
16,Cc1sc2nc(COC(=O)c3cccc(OC(F)F)c3)[nH]c(=O)c2c1C,11.1% (inactive)
17,Cc1ccc(NC(=O)COC(=O)c2ccc([N+](=O)[O-])s2)c(C)c1,9.26% (inactive)
18,Cc1ccccc1NC(=O)/C=C/c1cccs1,-3.01% (inactive)
19,Cc1cc([N+](=O)[O-])ccc1NC(=O)/C=C/c1cccs1,-0.49% (inactive)
20,COc1ccccc1NC(=O)C(=O)N/N=C/c1ccc([N+](=O)[O-])s1,4.5% (inactive)
21,CCNc1nc(NCC)nc(SCCOc2ccc(C)cc2)n1,15.1% (inactive)
22,COc1ccc(S(=O)(=O)NCC2CCCN(C(=O)c3ccco3)C2)cc1 (stereo not given),-5.58% (inactive)
23,Cc1cc(CNC(=O)CC2C(=O)NCCN2CC(c2ccccc2)c2ccccc2)on1 (stereo not given),1.54% (inactive)
24,Cn1ncc2c(Nc3ccccc3Cl)nc(Nc3ccccc3Cl)nc21,29.2% (inactive)
25,Cn1ncc2c(Nc3ccc(O)cc3)nc(Cl)nc21,-3.66% (inactive)

# — PubChem BioAssay AID1626 (SRMLSC, 2009)
